# Data reported in the supplement of paper PMC12340641.
# The full ranking holds about 1,000 compounds; the median of “relative growth in counter assay (no AraC = 100%, AraC + DMSO = 0%)” is about -1.1, and the highest 2% start at about 20. Only a selection was taken, and the highest values are over-represented in it overall.
# Tested on: HEK293FT dCK*-only
# Experiment: relative growth in counter assay (no AraC = 100%, AraC + DMSO = 0%); higher = more growth rescue independent of IKZF1
# Conditions: compound concentration: 5 uM; AraC concentration: 0.3 uM; overnight pretreatment + 4 days AraC
# Procedure: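 Growth recovery screen of the molecular-glue-like (Specs) library. HEK293FT cells expressing a dCK*-IKZF1 fusion (primary) or dCK* alone (counter) were pretreated overnight with compound at 5 uM, then given 0.3 uM AraC for 4 days. Hoechst nuclei were counted by imaging. Primary: normalised to pomalidomide (100%) and DMSO (0%), mean of 2 replicates. Counter: normalised to no-AraC (100%) and AraC+DMSO (0%), single replicate.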
row,SMILES,relative growth in counter assay
1,Cc1csc(Nc2cccc(C3CN(C(=O)CCC4CCCC4)CCO3)n2)n1 (centres undefined),32.3%
2,CCCc1cnc(Nc2cccc(C3CCN(C(=O)[C@@H]4CCCCN4)CC3)n2)s1,-21.3%
3,CC(Oc1ccccc1)C(=O)Nc1ccc(S(=O)(=O)Nc2ncccn2)cc1 (centres undefined),0.06%
4,O=C1CCCC/C1=C/Nc1ccc(S(=O)(=O)Nc2cnc3ccccc3n2)cc1,-1.17%
5,O=C(O)CCCCCNc1cccc2c1C(=O)N(C1CCC(=O)NC1=O)C2=O (centres undefined),1.33%
6,Cc1cnc(Nc2cccc(C(CO)C3CCN(C(=O)c4cccc(Cl)c4F)CC3)n2)s1 (centres undefined),-1.22%
7,CC(C)c1ccc(OCC(=O)Nc2ccc(S(=O)(=O)Nc3ccccn3)cc2)cc1,4.55%
8,CC(=O)N1CCCC1c1cccc(Nc2nc(C)cs2)n1 (centres undefined),-5.77%
9,Cc1cccc(OCC(=O)Nc2ccc(S(=O)(=O)Nc3nc(C)cc(C)n3)cc2)c1,-12%
10,Cc1cnc(NC(=O)CN2CCC(c3cccc(Nc4ncc(C)s4)n3)CC2)s1,-16.5%
11,COc1cccc(C(=O)Nc2ccc(S(=O)(=O)Nc3ncccn3)cc2)c1,-5%
12,CCCc1cnc(Nc2cccc(C3CCN(C(=O)C4CCCCC4)CC3)n2)s1,-19.4%
13,Cc1cc(C)nc(NS(=O)(=O)c2ccc(NC(=O)CSc3nnnn3-c3ccccc3)cc2)n1,1.47%
14,COC1CCCC(C(=O)N2CCOC(c3cccc(Nc4ncc(C)s4)n3)C2)C1 (centres undefined),-9.41%
15,Cc1cc(NS(=O)(=O)c2ccc(NC(=O)C3COc4ccccc4O3)cc2)nc(C)n1 (centres undefined),-10.4%
16,Cc1cnc(Nc2cccc(C3CCN(C(=O)CCc4nc5ccccc5[nH]4)CC3)n2)s1,-4.59%
17,CC(C)CC(=O)N1CCCC1c1csc(Nc2ccccn2)n1 (centres undefined),-4%
18,CC(C)(C)N1CC(C(=O)Nc2ccc(S(=O)(=O)Nc3ncccn3)cc2)CC1=O (centres undefined),4.79%
19,COc1cccc(CC(=O)N2CCC(c3cccc(Nc4nc(C)c(C)s4)n3)CC2)c1,2.52%
20,O=C(CC(c1ccccc1)c1ccccc1)Nc1ccc(S(=O)(=O)Nc2ncccn2)cc1,-1.59%
21,COCC(=O)N1CCCC1c1cccc(Nc2ncc(C)s2)n1 (centres undefined),0.29%
22,Cc1cnc(Nc2cccc(C3CCN(C(=O)C4CCC(=O)N4)CC3)n2)s1 (centres undefined),-24.6%
23,COc1cc(NS(=O)(=O)c2ccc(NC(=O)/C=C/C(=O)O)cc2)nc(OC)n1,2.31%
24,COc1cccc(C(=O)Nc2ccc(S(=O)(=O)Nc3cc(C)nc(C)n3)cc2)c1,0.7%
25,O=C(/C=C/c1ccccc1)N1CCCC(c2csc(Nc3ccccn3)n2)C1 (centres undefined),34.8%

row,SMILES,relative growth in counter assay
1,Cc1cc(C)nc(NS(=O)(=O)c2ccc(NC(=O)CSc3nc(C)cc(C)n3)cc2)n1,-6.83%
2,Cc1cnc(Nc2cccc(C3CN(C(=O)C4CCCC(C)C4)CCO3)n2)s1 (centres undefined),-12.6%
3,CC(=O)N1CCC(c2csc(Nc3ccc(F)cn3)n2)CC1,4.68%
4,Cc1ccc(OCC(=O)Nc2ccc(S(=O)(=O)Nc3cc(C)nc(C)n3)cc2)c(C)c1,-2.7%
5,CC(=O)N1CCC(Cc2cccc(Nc3nccs3)n2)CC1,-8.99%
6,O=C(CSc1nnc2c(n1)[nH]c1ccc(Cl)cc12)Nc1ccc(Cl)cc1,3.64%
7,O=C(Nc1ccc(S(=O)(=O)Nc2ccccn2)cc1)c1ccco1,4.23%
8,Cc1csc(Nc2cccc(C3CCCN3C(=O)c3cn4cc(Cl)ccc4n3)n2)n1 (centres undefined),22.3%
9,Cc1cnc(Nc2cccc(C3CN(C(=O)C45CC6CC(CC(C6)C4)C5)CCO3)n2)s1 (centres undefined),-1.75%
10,Cc1ccc(Oc2cccc(N3C(=O)c4ccc(Oc5ccc(N)cc5)cc4C3=O)c2)cc1C,-3.99%
11,O=C(C1CCCCC1)N1CCOC(c2cccc(Nc3ncc(Cc4ccc(F)cc4)s3)n2)C1 (centres undefined),-1.26%
12,Cc1nc(Nc2cccc(C3CCCN3C(=O)c3cc4ccc(F)cc4[nH]3)n2)sc1C (centres undefined),9.01%
13,O=C1CCCN1CCOCC(=O)N1CCOC(c2cccc(Nc3nccs3)n2)C1 (centres undefined),-1.14%
14,O=C1CCC(N2C(=O)c3cc(F)c(N4CCN(CCC5CCNCC5)CC4)cc3C2=O)C(=O)N1 (centres undefined),1.21%
15,Cc1csc(Nc2cccc(C3CN(C(=O)CCOc4ccccc4C)CCO3)n2)n1 (centres undefined),49.2%
16,Cc1cccc(Nc2nc(-c3sc(NC(=O)c4ccccc4)nc3C)cs2)n1,60.5%
17,CCCc1cnc(Nc2cccc(C3CCN(C(=O)C4CCCCN4CCO)CC3)n2)s1 (centres undefined),-7.08%
18,CC(=O)Nc1ccc(S(=O)(=O)Nc2ncccn2)cc1,-1.98%
19,COc1ccc(-c2csc(Nc3ccc(S(=O)(=O)Nc4nc(C)cc(C)n4)cc3)n2)cc1,-6.81%
20,NC(=O)CN1CCC(Cc2cccc(Nc3nccs3)n2)CC1,-23.2%
21,Cc1cnc(Nc2cccc(C3CCN(CC(=O)Nc4c(F)cccc4F)CC3)n2)s1,-16.6%
22,Cc1cnc(Nc2cccc(C3CCN(C(=O)C4(NC(=O)C(C)C)CCCCC4)CC3)n2)s1,-24.4%
23,COc1cc2c(cc1CCC(=O)N1CCCC1c1cccc(Nc3nccs3)n1)CCC2 (centres undefined),-3.49%
24,Cc1cnc(Nc2cccc(C3CN(C(=O)COc4cccc(F)c4)CCO3)n2)s1 (centres undefined),-7.34%
